The list is not random: actives were taken first. Their share in the collection is about 3.6%.
Pf apPOL inh = Pf-apPOL inhibitors, biochemical, fluorescence | AID 1794808, 2022 | Recombinant Pf-apPOL, molecular beacon fluorescence, 1.5 h | 210,000 tested, 0.25% active | inhibition, % at 10 µM | Plasmodium falciparum apicoplast DNA polymerase (apPOL)
mHTT CaM bind = mutant huntingtin-calmodulin interaction inhibitors – biochemical, AlphaScreen, primary screen | P42858 | AlphaScreen His-mHTT/GST-CaM binding, luminescence | inhibition, % at 15 µM | 190,000 tested, 3.6% active;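 note: 0% = both proteins with DMSO and 100% = one protein alone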
An asterisk follows results filed as active; . = no result shown; + = active, no number. Cut-off read from the data, not from the text of the source: active = inhibition above about 50%; inactive = the rest.

SMILES	Pf apPOL inh	mHTT CaM bind
CC(=O)NC(c1ccc(C(C)C)cc1)c1cc(Cl)c2cccnc2c1O (stereo unspecified)	12	100*
CCC1CN2C=NC(N3CCN(C(=O)c4ccc(OC)c(OC)c4)CC3)=CC2=N1 (stereo unspecified)	-4	2
Cn1ccc2c(-c3ccc(F)cc3)cc3c(c21)C1CCC3O1 (stereo unspecified)	-8	23
COc1ccc(/C=C2\C(=O)c3ccccc3C2=C(C#N)C#N)cc1OC	-1	92*
CC(C)(Oc1ccc(Cl)cc1)C(=O)Nc1nnc(-c2ccsc2)o1	-112	43
Cc1ccc(-n2cc3c(c2-c2ccccc2)c(=O)n(C)c(=O)n3C)c(C)c1	83*	16
Cc1ccc(S(=O)(=O)N2CCC(C(=O)N3CCC(C(N)=O)CC3)CC2)cc1	-1	-2
Cn1cccc1/C=N/Nc1ccc(F)cc1	.	+
Oc1ccc(C(c2c[nH]c3ccccc23)c2c[nH]c3ccccc23)cc1O	-4	-4
CC(C)Cc1ccc(C(C)c2nnc(-c3cccc([N+](=O)[O-])c3)o2)cc1 (stereo unspecified)	13	.
COCCC1CCN(C(=O)COc2ccccc2C)CC1	-1	-5
N#Cc1c(SCC(=O)Nc2nccs2)sc2c(=O)[nH]c(=O)[nH]c12	.	-5
Fc1ccc(-c2ccc(CNCc3ccco3)o2)cc1	-2	9
Cc1cc(Cl)ccc1NC(=O)CSc1cccc2cccnc12	-6	18
CCN(CC)c1ccc(C2N(c3cc(Cl)ccc3OC)C(=O)C3CCCN32)cc1 (stereo unspecified)	-1	75*
COc1ccc(C(=O)Nc2ccc3c(c2)OC2(CCCCC2)O3)c(OC)c1OC	1	11
COc1cccc(CC(=O)Nc2nnc(C3CC(=O)N(c4ccccc4)C3)o2)c1 (stereo unspecified)	-3	87*
Cc1cc(C(=O)N2CCC3(C2)NCc2ccccc2NC3=NCc2ccccc2)nn1C (stereo unspecified)	10	12
COc1cc(Br)cc2c1OC(c1ccc3c(c1)OCO3)C([N+](=O)[O-])=C2 (stereo unspecified)	-3	68*
O=C(NCc1cccnc1)c1cc(S(=O)(=O)N2CCCCC2)ccc1F	-2	0
Cc1cc(O)c2c(c1)OC(=Cc1cn(C)c3ccccc13)C2=O	-2	72*
COc1cccc(CNC(=O)N2CCC3(CC2)Nc2ccccc2-n2cccc23)c1	-5	61*
Cc1c(OCc2ccc(Cl)c(Cl)c2)ccc(-c2ccn[nH]2)c1O	0	.
COc1cccc(CNc2ccc(C)c(C)c2)c1	0	53*
CC(C)Oc1ccc(NC(=O)c2ccc([N+](=O)[O-])cc2Cl)cc1	-9	10
SMILES	Pf apPOL inh	mHTT CaM bind
Cn1nc(C(=O)NCc2ccccc2)c2c1CCN(C(=O)c1cccs1)C2	-14	4
CC(=O)N1N=C(c2c(-c3ccccc3)c3cc(Cl)ccc3[nH]c2=O)CC1c1ccccc1F (stereo unspecified)	-2	18
O=[N+]([O-])c1cccc(S(=O)(=O)n2cc(Br)cn2)c1	-2	80*
COc1ccc(-c2nnn(CC(=O)Nc3cccc(F)c3)n2)cc1	-7	17
COc1ccc(-c2ccc(CN3C(C(C)C)C(=O)N(Cc4cn(CCC5OCCO5)nn4)CCS3(=O)=O)cc2)cn1 (stereo unspecified)	4	45
Cc1ccc(C)n1-c1ccc(S(N)(=O)=O)cc1	-3	75*
O=C(CSc1nnc(-c2ccco2)c(-c2ccco2)n1)Nc1cccc(C(=O)O)c1	-4	45
CC(=O)NC(c1ccc(Cl)cc1)c1ccc2cccnc2c1O (stereo unspecified)	0	100*
CC(C(=O)N1CCCC1)C1CCN(S(=O)(=O)c2ccc(Br)s2)CC1 (stereo unspecified)	-2	-6
COc1ccc(-c2ccc(/C=C/c3cc(C(F)(F)F)[nH]c(=O)n3)o2)c([N+](=O)[O-])c1	-3	24
COc1ccc(C(=O)ON=C2C=CC(=O)C=C2)cc1	-3	53*
CN(C)CCNC(=O)C1Cc2cc(C(F)(F)F)ccc2N2CCOCC12 (stereo unspecified)	-1	16
O=C(COc1ccc(F)cc1)N1CCCC2(C1)Nc1ccccc1NC2=NC1CCCC1 (stereo unspecified)	-4	86*
Cc1cc(Br)ccc1NC(=O)Cc1csc(Nc2ccc(Cl)cn2)n1	-8	14
Cc1ccccc1OCC1CNC(=O)O1 (stereo unspecified)	10	1

From PubChem
